The values that follow come from PubChem BioAssay AID1455 (National Center for Advancing Translational Sciences (NCATS), 2008).

Inconclusive results are not listed. Entries that show only a call come without a potency. Calls of active or inactive are those of the source. The call rests on the fitted dose curve; in most records, active means well fitted inhibition curve with a large enough effect; inconclusive means small, poorly fitted or top-dose-only effect; inactive means no such curve, though single readings can be large or run the other way.

The target of this assay is Ubiquitin carboxyl-terminal hydrolase 2 (Homo sapiens) (UniProt O75604). Description: Confirmation Concentration-response Assay for Inhibitors of Ubiquitin-specific Protease USP2a. The conditions noted are these: USP2 core, Ub-PLA2 coupled fluorescence, NBD C6-HPC; series mostly up to 38.3 µM. The text has this: NIH Molecular Libraries Screening Centers Network [MLSCN] NIH Chemical Genomics Center [NCGC] MLSCN Grant: XO1-MH079852-01 PI Name: Nicholson, Ben. Progenra Inc, Malvern, PA NCGC Assay Overview: Homeostasis of cellular proteins is maintained through a combination of synthesis and degradation. The pathway that accounts for the majority of protein degradation is the ubiquitin-proteasomal pathway. Ubiquitin (Ub) is highly conserved in all cells and the generation of a multi-Ub chain typically targets proteins for degradation by the proteasome. However, ubiquitination is highly reversible and dynamic. Deubiquitination, the reverse process, is catalyzed through the action of enzymes referred to as isopeptidases or deubiquitinating enzymes (DUBs). This group of enzymes is collectively responsible for maintaining adequate pools of free ubiquitin and regulating the ubiquitination status of cellular proteins. The class of DUBs referred to as the ubiquitin-specific proteases (USP) family functions endoproteolytically to cleave Ub chains from a wide range of protein substrates. USP2a deubiquitinates fatty acid synthase (FASN) which has recently been identified as an emerging oncology target. To identify inhibitors of USP2a a cell-free assay was employed. […] The reporter enzyme chosen is phospholipase A2 (PLA2), which has an absolute requirement for a free amino terminus. Thus, fusion of a UBL to the N-terminus of PLA2 inactivates PLA2. When the UBL-PLA2 reporter enzyme is cleaved by USP2, the activated reporter can subsequently act on its substrate, which is the commercially available NBD C6-HPC (Invitrogen). Thus, this coupled assay gives a fluorescent read-out, which is generated through the cleavage of the PLA2 reporter enzyme. The assay, developed by Progenra, Inc. uses Ub-PLA2 and USP2a at near equal and low (nM) amounts and has been licensed for sale by LifeSensors, Inc. as the Ub-IsoPro1 kit.
Ubiquitin carboxyl-terminal hydrolase 2 (Homo sapiens), sequence (O75604 whole entry, looked up): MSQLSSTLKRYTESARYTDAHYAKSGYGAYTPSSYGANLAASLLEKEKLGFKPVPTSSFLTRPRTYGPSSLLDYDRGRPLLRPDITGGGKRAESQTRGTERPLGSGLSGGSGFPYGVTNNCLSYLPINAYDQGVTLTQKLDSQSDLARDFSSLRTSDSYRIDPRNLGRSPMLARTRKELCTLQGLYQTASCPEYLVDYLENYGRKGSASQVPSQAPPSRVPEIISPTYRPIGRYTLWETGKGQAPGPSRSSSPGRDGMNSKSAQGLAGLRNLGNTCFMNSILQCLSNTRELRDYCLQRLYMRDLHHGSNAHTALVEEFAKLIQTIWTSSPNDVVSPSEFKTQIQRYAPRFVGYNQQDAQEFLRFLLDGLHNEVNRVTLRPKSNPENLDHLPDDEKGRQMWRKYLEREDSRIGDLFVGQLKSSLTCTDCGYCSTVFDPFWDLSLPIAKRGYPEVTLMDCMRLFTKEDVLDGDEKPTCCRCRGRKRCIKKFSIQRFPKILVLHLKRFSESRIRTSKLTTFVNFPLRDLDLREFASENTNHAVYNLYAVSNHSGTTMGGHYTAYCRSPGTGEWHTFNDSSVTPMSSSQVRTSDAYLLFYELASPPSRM
NCGC Assay Protocol Summary: The assay buffer, prepared fresh at the day of the assay, contains 20mM Tris-HCl pH 8.0, 2mM CaCl2, 2mM beta-Mercaptoethanol, 0.1% DMSO. 3ul of 40nM (20nM final) USP2 core, which is stored on ice, is dispensed into a medium-binding black solid Kalypsys 1,536 well plate using the Kalypsys dispenser. The assay plate is then pinned with 23nL compound with the Kalypsys pintool in columns 5-48. The controls are pinned as follows: column 1&2 two-fold dilutions of 2M NEM in duplicate; column 3 DMSO; column 4 2M NEM (final concentration […]). The assay plate is incubated at RT for 30min. Subsequently, 3uL of 40nM (20nM final) Ub-PLA2 and 40uM (20uM final) NBD C6-HPC (stored on ice and protected from light) were dispensed into the plate using the Kalypsys dispenser. Plates were read immediately (0 Hour) on an Envision (Perkin Elmer) plate reader using the following wavelengths Ex 460nm /Em 535nm. Then, the assay plates were incubated for 2.5 hours and read again on the Envision using the same settings Data were normalized to the to AC100 inhibition (NEM). Concentration-response curves were fitted to the normalized data and the concentration-response curves were then classified based on curve quality (r2), response magnitude and degree of measured activity. The time zero reading was used to flag fluorescence artifacts. Keywords: ubiquitination, deubiquitination, proteases, profluorescent, MLSMR, MLSCN, NIH Roadmap, qHTS, NCGC
As for `COc1ccc(Cl)cc1NC(=O)CSc1nc(=O)[nH]c2c1CCC2`, the Potency entry was “inactive”.
Next, `COc1ccc(C(=O)/C=C/c2cn(CC(O)CN(CC(C)C)CC(C)C)c3ccccc23)cc1OC` (centres undefined): 12.6 µM (active).
With `Cc1ccc(S(=O)(=O)Cc2nc(-c3ccc(C(=O)NCc4ccccc4F)cc3)oc2C)cc1` the figure was 14.1 µM (active); with `CCc1ccc(C(=O)c2c(N)c(-c3nc(-c4ccc5c(c4)OCO5)cs3)c3ccccn23)cc1`, “inactive”; with `CCOC(=O)C1CCCN(c2c(C(=O)c3ccc(C)cc3)cnc3ccc(OCC)cc23)C1` (centres undefined), 3.16 µM (active).
With `CCS(=O)(=O)c1nc(S(=O)(=O)c2ccc(C)cc2)c(NCC(C)C)s1` the figure was 2.82 µM (active); with `Cc1ccc([C@H]2Nc3ccc(S(=O)(=O)Nc4cccc(Cl)c4C)cc3[C@H]3C=CC[C@H]32)cc1`, 7.94 µM (active); with `CCC(C)NC(=O)CSc1nc2cc3c(cc2c(=O)n1Cc1ccc(C(=O)NCCc2ccc(OC)c(OC)c2)cc1)OCO3` (centres undefined), “inactive”.
`CCCCCC(=O)N1c2ccccc2C(C)(c2ccccc2)CC1(C)C` (centres undefined): the Potency was 12.6 µM (active).
With `O=C(CCS(=O)(=O)c1ccccc1)N(Cc1cccnc1)c1nc2c(Cl)cccc2s1` the entry was “inactive”; with `Cc1ccc(-n2nc3c(=O)n(CCCC(=O)NCCc4ccccc4Cl)nc(C)c3c2C)cc1`, 11.2 µM (active).
`Oc1c(C(Nc2ccccn2)c2ccccc2F)ccc2cccnc12` (centres undefined): the Potency entry is “inactive”.
Take `COC(=O)c1c(NC(=O)CS(=O)(=O)c2ccc(C)cc2)sc2c1CCCCC2`: the Potency entry is “inactive”.
With `Cc1cc(C)c2nc(N(Cc3cccnc3)C(=O)CCS(=O)(=O)c3ccccc3)sc2c1` the entry was “inactive”.
